From ChEMBL document CHEMBL3988442, “University of Dundee, Small-Polar-MMV Screening Library” (2021)
For some assays here: Results with a measured potency or affinity are listed apart.

What was measured:
Set-up in all cases: scale not given: direction of the effect not stated beside the values
[1] = biological target: Protein translocase subunit SecA (Escherichia coli (strain K12)) (UniProt P10408); assay: Assay to Identify E. coli SecA ATPase Inhibitors; assay type: functional; conditions: 30 µM
Chain of Protein translocase subunit SecA (Escherichia coli (strain K12)) (P10408 whole entry): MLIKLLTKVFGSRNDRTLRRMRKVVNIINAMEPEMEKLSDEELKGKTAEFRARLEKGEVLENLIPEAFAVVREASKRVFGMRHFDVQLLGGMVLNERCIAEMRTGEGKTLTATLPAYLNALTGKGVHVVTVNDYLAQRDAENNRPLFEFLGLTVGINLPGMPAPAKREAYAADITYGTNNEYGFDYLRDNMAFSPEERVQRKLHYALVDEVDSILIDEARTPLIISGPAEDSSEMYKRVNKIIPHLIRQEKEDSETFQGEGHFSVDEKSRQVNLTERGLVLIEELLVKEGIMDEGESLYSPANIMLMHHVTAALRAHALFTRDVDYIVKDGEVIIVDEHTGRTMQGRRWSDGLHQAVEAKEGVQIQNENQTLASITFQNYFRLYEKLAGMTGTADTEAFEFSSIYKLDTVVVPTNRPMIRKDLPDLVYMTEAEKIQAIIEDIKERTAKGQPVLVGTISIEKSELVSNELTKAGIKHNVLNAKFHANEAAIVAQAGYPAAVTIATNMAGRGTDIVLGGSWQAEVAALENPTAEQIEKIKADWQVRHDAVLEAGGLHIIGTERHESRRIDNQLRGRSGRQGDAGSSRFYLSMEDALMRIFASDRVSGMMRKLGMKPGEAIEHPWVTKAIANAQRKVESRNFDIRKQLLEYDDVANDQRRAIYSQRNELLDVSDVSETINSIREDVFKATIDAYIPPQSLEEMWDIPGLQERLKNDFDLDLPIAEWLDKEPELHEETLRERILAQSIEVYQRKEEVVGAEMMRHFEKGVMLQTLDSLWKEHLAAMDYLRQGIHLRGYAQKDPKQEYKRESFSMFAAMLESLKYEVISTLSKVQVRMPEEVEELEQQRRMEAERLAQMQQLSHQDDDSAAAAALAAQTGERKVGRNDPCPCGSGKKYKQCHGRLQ

[2] = biological target: T1, Ubiquitin-activating enzyme e1, putative (Leishmania donovani (strain BPK282A1)) (UniProt E9BSI1); assay: Leishmania donovani Ubiquitin Activating Enzyme (LdE1); assay type: functional; conditions: 30 µM
T1 sequence (whole entry): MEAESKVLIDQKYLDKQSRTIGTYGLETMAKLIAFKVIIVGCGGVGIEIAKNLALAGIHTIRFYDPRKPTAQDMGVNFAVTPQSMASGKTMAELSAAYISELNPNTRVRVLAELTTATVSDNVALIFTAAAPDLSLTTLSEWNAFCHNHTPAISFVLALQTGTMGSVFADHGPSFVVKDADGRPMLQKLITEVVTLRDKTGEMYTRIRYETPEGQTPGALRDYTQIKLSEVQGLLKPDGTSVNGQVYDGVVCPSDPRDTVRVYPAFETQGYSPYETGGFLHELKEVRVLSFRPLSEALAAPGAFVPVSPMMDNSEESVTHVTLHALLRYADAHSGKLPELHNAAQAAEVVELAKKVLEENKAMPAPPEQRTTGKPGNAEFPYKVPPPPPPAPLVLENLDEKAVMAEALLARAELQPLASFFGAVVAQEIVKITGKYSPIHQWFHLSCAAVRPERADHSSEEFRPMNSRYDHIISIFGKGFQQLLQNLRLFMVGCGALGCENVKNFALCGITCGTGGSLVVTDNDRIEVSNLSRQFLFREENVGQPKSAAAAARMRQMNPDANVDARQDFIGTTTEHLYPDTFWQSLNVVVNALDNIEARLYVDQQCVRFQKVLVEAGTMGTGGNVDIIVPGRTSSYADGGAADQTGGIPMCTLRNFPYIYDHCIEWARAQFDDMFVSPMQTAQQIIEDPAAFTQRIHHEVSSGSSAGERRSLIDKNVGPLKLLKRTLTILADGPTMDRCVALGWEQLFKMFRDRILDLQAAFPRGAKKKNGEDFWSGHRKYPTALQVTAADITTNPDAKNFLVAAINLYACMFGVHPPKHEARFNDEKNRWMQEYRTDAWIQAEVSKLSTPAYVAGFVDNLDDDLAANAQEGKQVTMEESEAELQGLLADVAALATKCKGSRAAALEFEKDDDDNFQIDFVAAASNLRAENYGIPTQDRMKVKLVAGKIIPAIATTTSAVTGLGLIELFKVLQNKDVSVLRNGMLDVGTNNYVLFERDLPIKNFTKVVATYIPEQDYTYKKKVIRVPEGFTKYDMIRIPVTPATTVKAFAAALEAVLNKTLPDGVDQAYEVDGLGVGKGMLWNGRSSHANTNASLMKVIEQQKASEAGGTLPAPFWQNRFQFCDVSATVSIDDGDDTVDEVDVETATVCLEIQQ

[3] = biological target: Sialic acid-binding Ig-like lectin 9 (Homo sapiens) (UniProt Q9Y336); assay: Hs-Siglec9 ALPHAscreen SOP 20170721; conditions: 10 µM
Chain of Sialic acid-binding Ig-like lectin 9 (Homo sapiens) (Q9Y336 whole entry): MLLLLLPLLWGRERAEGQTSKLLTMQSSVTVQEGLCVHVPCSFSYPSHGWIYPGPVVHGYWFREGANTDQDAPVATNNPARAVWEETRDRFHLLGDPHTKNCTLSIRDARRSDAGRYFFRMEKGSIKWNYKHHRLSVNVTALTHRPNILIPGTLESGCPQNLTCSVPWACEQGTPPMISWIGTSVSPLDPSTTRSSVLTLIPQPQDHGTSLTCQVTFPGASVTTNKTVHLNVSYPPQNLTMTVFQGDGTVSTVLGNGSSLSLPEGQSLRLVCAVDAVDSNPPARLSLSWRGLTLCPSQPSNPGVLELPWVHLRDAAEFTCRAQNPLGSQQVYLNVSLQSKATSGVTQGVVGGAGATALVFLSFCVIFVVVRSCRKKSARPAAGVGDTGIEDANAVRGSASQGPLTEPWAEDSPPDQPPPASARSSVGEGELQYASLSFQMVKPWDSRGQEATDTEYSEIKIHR

[4] = tested on: Trypanosoma cruzi; assay: Trypanosoma cruzi phosphomannomutase and mannose-1-phosphate guanylyltransferase assay; assay type: functional; conditions: 10 µM
[5] = biological target: T2, Arginase-2, mitochondrial (Homo sapiens) (UniProt P78540); assay: in vitro enzyme assay to detect the production of urea directly proportional to the activity of Arginase II; assay type: functional; conditions: 33.3 µM; further: in the data most compounds retested in dose-response had high values
T2 sequence (whole entry): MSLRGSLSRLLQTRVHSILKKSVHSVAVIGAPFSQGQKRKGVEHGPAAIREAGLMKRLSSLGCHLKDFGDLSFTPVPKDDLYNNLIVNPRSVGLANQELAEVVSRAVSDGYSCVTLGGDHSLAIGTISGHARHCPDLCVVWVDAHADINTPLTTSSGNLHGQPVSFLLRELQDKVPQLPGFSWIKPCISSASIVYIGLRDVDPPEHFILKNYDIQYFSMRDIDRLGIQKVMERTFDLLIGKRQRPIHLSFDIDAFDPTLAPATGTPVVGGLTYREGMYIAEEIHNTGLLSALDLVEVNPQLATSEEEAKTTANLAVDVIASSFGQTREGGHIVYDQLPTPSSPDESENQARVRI

[6] = biological target: T3, Proteasome subunit beta (Trypanosoma cruzi) (UniProt O96673); assay: Trypanosoma cruzi proteasome chymotrypsin-like activity (TcProtChymo) assay.; further: in the data most compounds retested in dose-response had high values; assay type: functional; conditions: 9.37 µM
T3 sequence (whole entry): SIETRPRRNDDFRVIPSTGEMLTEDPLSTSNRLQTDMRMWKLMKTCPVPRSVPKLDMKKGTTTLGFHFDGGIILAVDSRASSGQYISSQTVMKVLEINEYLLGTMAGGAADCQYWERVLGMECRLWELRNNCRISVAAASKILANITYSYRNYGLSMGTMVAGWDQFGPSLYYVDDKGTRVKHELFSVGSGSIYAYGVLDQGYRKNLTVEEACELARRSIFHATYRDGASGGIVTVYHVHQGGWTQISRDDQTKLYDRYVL

[7] = species: Homo sapiens; assay: To identify inhibition of the IFN signalling (Jak-Stat) pathway via expression of an eGFP reporter gene under the control of an IFN-stimulated response element (ISRE) containing MxA promoter.; assay type: functional; conditions: 30 µM
[8] = biological target: T4, Tyrosyl-tRNA synthetase, putative (Trypanosoma cruzi (strain CL Brener)) (UniProt Q4DSP6); assay: Trypanosoma cruzi tyrosyl tRNA synthetase (TcYRS) _High Tyrosine SOP; assay type: functional; conditions: 30 µM; further: in the data most compounds retested in dose-response had high values
T4 sequence (whole entry): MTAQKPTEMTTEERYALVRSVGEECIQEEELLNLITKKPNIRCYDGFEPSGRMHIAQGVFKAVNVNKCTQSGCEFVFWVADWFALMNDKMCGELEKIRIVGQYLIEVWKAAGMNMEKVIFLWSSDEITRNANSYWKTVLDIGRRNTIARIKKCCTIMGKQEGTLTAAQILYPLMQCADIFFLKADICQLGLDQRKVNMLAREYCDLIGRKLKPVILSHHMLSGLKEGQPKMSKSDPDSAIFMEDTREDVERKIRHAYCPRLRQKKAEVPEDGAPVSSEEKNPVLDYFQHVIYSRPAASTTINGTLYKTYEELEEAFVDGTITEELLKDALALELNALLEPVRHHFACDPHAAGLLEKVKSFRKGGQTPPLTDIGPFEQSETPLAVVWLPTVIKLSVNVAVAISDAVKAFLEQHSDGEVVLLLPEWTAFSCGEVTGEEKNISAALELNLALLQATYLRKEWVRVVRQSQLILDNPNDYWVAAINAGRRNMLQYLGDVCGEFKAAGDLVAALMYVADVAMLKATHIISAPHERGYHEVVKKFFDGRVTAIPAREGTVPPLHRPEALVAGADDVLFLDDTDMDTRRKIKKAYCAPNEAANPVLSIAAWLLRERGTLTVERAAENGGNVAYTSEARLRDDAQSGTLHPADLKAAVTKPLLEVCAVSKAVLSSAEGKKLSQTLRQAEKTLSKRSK

[9] = biological target: T4, Tyrosyl-tRNA synthetase, putative (Trypanosoma cruzi (strain CL Brener)); assay: Trypanosoma cruzi tyrosyl tRNA synthetase (TcYRS) SOP; assay type: functional; conditions: 30 µM
[10] = biological target: Chromo domain-containing protein 1 (Saccharomyces cerevisiae (strain ATCC 204508 / S288c) (Baker's yeast)) (UniProt P32657); assay: ScCHD-1 Enzyme Inhibition Assay; assay type: functional; conditions: 30 µM; further: in the data most compounds retested in dose-response had high values
Chain of Chromo domain-containing protein 1 (Saccharomyces cerevisiae (strain ATCC 204508 / S288c) (Baker's yeast)) (P32657 whole entry, the tested form may be a part): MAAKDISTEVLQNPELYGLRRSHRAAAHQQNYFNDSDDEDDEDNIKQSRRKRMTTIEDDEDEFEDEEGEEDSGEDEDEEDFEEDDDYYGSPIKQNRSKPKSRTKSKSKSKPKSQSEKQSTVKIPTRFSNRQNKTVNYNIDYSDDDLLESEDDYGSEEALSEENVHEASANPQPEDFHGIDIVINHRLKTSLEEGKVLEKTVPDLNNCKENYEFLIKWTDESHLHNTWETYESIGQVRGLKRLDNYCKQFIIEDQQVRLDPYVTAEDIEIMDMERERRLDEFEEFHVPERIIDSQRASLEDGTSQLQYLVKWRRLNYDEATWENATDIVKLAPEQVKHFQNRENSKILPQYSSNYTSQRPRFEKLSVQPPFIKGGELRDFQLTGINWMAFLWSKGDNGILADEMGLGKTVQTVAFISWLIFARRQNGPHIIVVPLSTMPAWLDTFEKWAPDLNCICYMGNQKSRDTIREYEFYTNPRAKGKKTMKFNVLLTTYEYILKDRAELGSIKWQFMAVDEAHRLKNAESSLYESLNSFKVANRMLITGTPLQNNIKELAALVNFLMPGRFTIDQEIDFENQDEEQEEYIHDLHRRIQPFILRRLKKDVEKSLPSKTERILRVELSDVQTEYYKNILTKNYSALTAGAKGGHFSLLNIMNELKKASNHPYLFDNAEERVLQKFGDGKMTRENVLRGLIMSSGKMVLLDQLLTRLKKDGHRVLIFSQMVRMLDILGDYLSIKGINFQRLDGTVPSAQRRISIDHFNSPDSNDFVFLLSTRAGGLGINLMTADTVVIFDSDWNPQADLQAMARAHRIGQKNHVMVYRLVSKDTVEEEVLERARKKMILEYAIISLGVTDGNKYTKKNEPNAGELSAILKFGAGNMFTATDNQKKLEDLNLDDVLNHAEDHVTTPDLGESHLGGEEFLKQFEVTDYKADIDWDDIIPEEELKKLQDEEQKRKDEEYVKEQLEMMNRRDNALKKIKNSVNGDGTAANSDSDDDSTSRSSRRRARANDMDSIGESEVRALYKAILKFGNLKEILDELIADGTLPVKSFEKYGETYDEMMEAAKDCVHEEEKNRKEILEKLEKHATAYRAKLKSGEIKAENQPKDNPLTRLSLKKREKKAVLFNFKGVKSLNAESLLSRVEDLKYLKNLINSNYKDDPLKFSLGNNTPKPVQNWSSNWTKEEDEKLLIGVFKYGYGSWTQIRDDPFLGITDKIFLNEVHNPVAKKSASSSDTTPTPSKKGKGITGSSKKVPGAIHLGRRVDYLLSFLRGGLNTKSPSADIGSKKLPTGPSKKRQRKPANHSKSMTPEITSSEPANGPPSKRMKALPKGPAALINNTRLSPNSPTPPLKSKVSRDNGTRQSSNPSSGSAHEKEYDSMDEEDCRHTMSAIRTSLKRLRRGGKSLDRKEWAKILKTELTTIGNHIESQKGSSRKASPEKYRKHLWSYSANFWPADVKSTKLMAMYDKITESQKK

SMILES	Percent Effect [1]	Percent Effect [2]	Percent Effect [3]	Percent Effect [4]	Percent Effect [5]	Percent Effect [6]	Percent Effect [7]	Percent Effect [8]	Percent Effect [9]	Percent Effect [10]
CCCn1ccc(C(=O)N2CCOC(c3nc(-c4cccs4)no3)C2)n1 (stereo not given)	-2.75%	6.67%	6.13%	-1.18%	0%	4.76%	1.83%	5.29%	17.5%	-17.3%
COc1ccc(C)cc1C(C)NC(=O)NCCCn1cncn1 (stereo not given)	-2.2%	18.7%	1.49%	1.81%	1.33%	13.5%	4.64%	6.84%	20.5%	-10.3%
Cc1cc(NCc2cc3n(n2)CCCN(S(C)(=O)=O)C3)ncn1	-8.82%	2.7%	4.07%	3.59%	5.94%	4.97%	0.911%	3.72%	12.2%	0.638%
CCc1nc(C2CCCN2CCCS(=O)(=O)c2ccccc2)no1 (stereo not given)	-2.94%	15.4%	-14.9%	2.16%	0.41%	13.1%	6.1%	4.31%	22.9%	-3.94%
CCOc1ccc(Cl)c(C(=O)NCc2ccc(C(=O)NC)cc2)n1	-5.52%	15.4%	-5.92%	4.79%	4.92%	8.62%	9.74%	5.26%	20.5%	0.666%
Cc1ccccc1CN(C)Cc1nc2c(cnn2C)c(=O)[nH]1	-0.754%	10.3%	-3.07%	1.41%	-0.82%	16.8%	7.6%	8.13%	18.1%	-3.59%
CC(C)N1CCCC2(CCN(C(=O)CCCn3ccnc3)C2)C1=O (stereo not given)	-6.84%	2.7%	0.678%	-2.62%	-1.75%	13.4%	-5.32%	4.79%	12.2%	-0.546%
CC(Nc1cccc(CN2CCOC2=O)c1)C(=O)NC(N)=O (stereo not given)	-7.02%	15.4%	-17.4%	13.1%	-4.1%	7.76%	15.9%	8.13%	18.1%	17.9%
Cc1nc(C)n(CC2CN(CCOCC(F)(F)F)CCO2)n1 (stereo not given)	-1.11%	0%	2.9%	0.602%	2.22%	0.594%	6.11%	-1.58%	2.56%	-2.07%
Cc1cnn(C(C)C2CC2)c1NC(=O)c1ccncc1 (stereo not given)	-9.84%	-5.41%	-2.58%	-1.26%	1.75%	5.82%	-1.9%	-1.6%	0%	-0.204%
Cc1ccc(Cl)cc1N1CCC(CNC(=O)CCn2ccnc2)C1 (stereo not given)	-4.06%	5.13%	-8.73%	10.8%	2.05%	12.2%	9.72%	12.9%	22.9%	-4.33%
COc1ncc(C2(O)CCN(Cc3c(F)cccc3F)CC2)c(OC)n1	-3.32%	9.33%	-4.97%	1.97%	-4.87%	13.3%	15.3%	2.12%	0%	-21.1%
CCCc1c(C(=O)NC2CCCC2)nnn1-c1ccc(OC)cc1	107%	17.3%	-6.12%	0%	6.2%	8.37%	27%	-1.06%	7.5%	-16.8%
Cc1ccccc1S(=O)(=O)N1CCCCC1c1ccn[nH]1 (stereo not given)	1.53%	9.33%	-8.62%	-7.5%	0.443%	13.3%	19.3%	0%	7.5%	-21.7%
C[C@@H]1C(=O)NC[C@H]2CN(CCc3ccccc3)C[C@H]21	-0.103%	16.9%	0.474%	1.5%	2.74%	11.4%	2.51%	11.6%	20%	-8.42%
COc1ccc(CN(C)CC(=O)NC2(C)CCS(=O)(=O)C2)cc1F (stereo not given)	0.854%	0%	4.26%	-5.42%	4.88%	2.8%	17.4%	-0.526%	0%	-1.6%
Cc1nn(-c2ccccc2)cc1C(=O)N1CCCC(n2cccn2)C1 (stereo not given)	-2.22%	13.3%	4.19%	1%	7.09%	9.07%	-2.62%	4.74%	12.8%	-12.7%
O=C(Cc1c[nH]c2ccccc12)N1CCC(Nc2cccnn2)CC1	-6.75%	15.6%	5.29%	-4.1%	3.07%	5.96%	5.15%	7.84%	16.5%	-5.46%
CC(C)c1nccn1-c1cccc(C2CCCN(C3CCCC3)C2)n1 (stereo not given)	-2.48%	6.67%	3.65%	0.197%	0.885%	15.6%	2.2%	6.35%	17.5%	-23.6%
O=S(=O)(CCCN1CCCC1Cn1cncn1)c1ccccc1 (stereo not given)	1.87%	26%	-0.0999%	1.49%	-4.71%	17.4%	2.97%	9.8%	21.2%	-10.1%
Cc1noc(C2CCN(C(=O)CN(C)c3ccc(Cl)cn3)CC2)n1	-1.77%	12.8%	-5.03%	4.6%	6.56%	8.11%	3.6%	8.13%	20.5%	-1.95%
CC(C)n1[nH]c(=O)c2c1NC(=O)CC2c1cccc(OC(F)F)c1 (stereo not given)	-3.01%	2.7%	-4.26%	-8.63%	-1.75%	16.1%	27.6%	1.6%	2.44%	-5.54%
O=C(CCN1CCCN(c2nccs2)CC1)Nc1ccccc1	-2.89%	10.7%	-7.96%	-4.82%	-5.76%	13.2%	17.4%	-0.526%	-5.13%	-12%
